# Sm TGR inh = S. mansoni TGR enzyme inhibition; purified TGR, DTNB reduction, TNB absorbance 405 nm; Potency, µM (titrated, usually from 114 µM), for inactives: at the highest dose activity change, negative = inhibition, most hits filed as inhibitors; actives 3% (n = 360,000); AID 485364; further: potency means the concentration at half of the fitted maximal effect; on the % scale 0 is the no-effect control and ±100 the full control effect; nearly all actives have a fitted effect of over 60% in size
#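 First, TGR (20 nM dispensed) and NADPH were mixed with compound. Second, a 15 min room-temperature incubation followed. Third, further NADPH and then DTNB were added to start the reaction. Finally, TNB absorbance was monitored kinetically.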
# NS1 inh = inhibitors of influenza NS1 protein function; actives 0.4% (n = 270,000); AID 2326; Potency, µM (highest dose often 46.1 µM), inactives show at the highest dose activity, positive = more growth; calls by dose curve; further: potency means the concentration at half of the fitted maximal effect; actives are rising curves; nearly all actives have a fitted effect of over 50% in size
#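 OD600 was taken as the measure of yeast growth restored by compound in an NS1-expressing S. cerevisiae strain. Cells had been washed out of glucose medium and diluted 1:100 into galactose -URA medium, pH 6.0.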
# Cycloheximide cs = counter-screen for Shiga toxin inhibitors: cycloheximide protein synthesis inhibition; cell reporter, cycloheximide protein synthesis inhibition counterscreen; max response, %; actives 12% (n = 300,000); in the data active means max response mostly above about 13%, no sharp cut-off; inactive means mostly below about 14%; further: read at 38.3 µM for the half of the compounds with a filed dose; 0% is about no effect
# Shiga inhibitor = Shiga toxin inhibition. Vero cells, Shiga toxin protein synthesis inhibition reporter. actives 9.2% (n = 290,000). inhibition, % at 38.7 µM; in the data active means inhibition mostly above about 28%, no sharp cut-off; inactive means mostly below about 43%; further: 0% is about no effect
# Pf growth 48h = inhibits P. falciparum growth in the first generation, 48 h; P. falciparum luciferase growth in erythrocytes, 48 h; Potency, µM (titrated, usually from 28.7 µM), for inactives: at the top dose activity change, negative = inhibition, usual class: inhibitors; actives 5.9% (n = 310,000); AID 504832; further: potency means the concentration at half of the fitted maximal effect; on the % scale 0 is the no-effect control and ±100 the full control effect
#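 A one-generation exposure of luciferase-tagged malaria parasites in RPMI 1640/Albumax erythrocyte culture, 37 C and 5% CO2. Inhibition is inferred from decreased luminescence after adding detection reagent.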
# Pf growth 96h = P. falciparum growth inhibition at 96 hours | P. falciparum luciferase reporter growth, 96 h | actives 6.9% (n = 320,000) | Potency, µM (titrated, usually from 28.7 µM), for the others: top-dose activity change, negative = inhibition, most hits filed as inhibitors; further: potency means the concentration at half of the fitted maximal effect; on the % scale 0 is the no-effect control and ±100 the full control effect
#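 96 h incubation, 37 C, 5% CO2, of luciferase-reporter P. falciparum-infected RBCs (2% hematocrit, 0.05% parasitemia final) with test compounds; endpoint luminescence.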
# * marks the source's active call; other numbers are inactive results; i = inactive; u = inconclusive; x = not tested or not shown; ! = not active in a repeat; [ ] = remark or other dose. Most compounds without a hit are left out; they make up all but 21% or so of the library. Unless noted, the call rests on the fitted dose curve; in most records, active means well fitted curve in the direction sought with a large enough effect; inconclusive means small, poorly fitted or top-dose-only effect, or another doubt; inactive means no such curve, though single readings can be large; an effect the other way counts as inactive or inconclusive.
SMILES,Sm TGR inh,NS1 inh,Cycloheximide cs,Shiga inhibitor,Pf growth 48h,Pf growth 96h
COc1ccc(NS(=O)(=O)c2cc(NC(=O)c3cnc(C)cn3)ccc2N2CCCC2)cc1,-2%,9%,-1,2,u,u
Cn1cnc(S(=O)(=O)N2CCC(C(=O)Nc3ccc(Cl)c(C(F)(F)F)c3)CC2)c1,2%,x,x,x,x,x
COc1ccc(C)cc1N(C)C(=O)c1c2c(nc3ccccc13)C(=O)N(C1CCCCC1)C2,-1%,x,x,x,x,x
COc1cc(-c2nc3ccc(N4CCN(C)CC4)cc3[nH]2)cc(OC)c1OC,5%,x,26,48,9.3µM*,3.7µM*
CCOC(=O)CSc1nnc(NCC(=O)OC(C)C)c(=O)[nH]1,13µM*,6%,-2,23,-1%,u
O=C(/C=C/c1c(F)cccc1Cl)N1CCc2ccccc2C1,-17%,-49%,14*,x,0%,u
O=C(Nc1ccc2oc(-c3ccncc3)nc2c1)c1ccccc1,9%,x,6,18,7%,156%
Cc1nc(-c2nc(-c3c(C(=O)NNC(=O)c4ccc(Cl)cc4)noc3C)cs2)cs1,1%,-31%,0,17,1%,10%
Cc1ccc(/C=N/NC(=S)NCCc2ccccc2)s1,u,x,17,12,12µM*,u
CCC1Oc2ccccc2N(CC(=O)NCC2CCCO2)C1=O (centres undefined),-2%,0%,-1,-14,15%,13%
Cc1ccc(NCC(=O)Nc2ccc(Br)cc2)cc1C,-22%,-14%,18*,27,u,u
COc1cccc(NC(=O)C2C3C=CC4(O3)C2C(=O)N(CCCN2CCCC(C)C2)C4C(=O)NC2CCCCC2C)c1 (centres undefined),-23%,-10%,2,-5,-17%,10µM*
O=C1C2C3C=CC(C3)C2C(=O)N1c1cccc2cccnc12 (centres undefined),9%,7%,-4,19,0%,5.9µM*
CCc1ccc(-c2ccc(C(=O)O)c(C)n2)cc1,9%,-8%,40*,47*,36%,29%
CCCCC(CCC(=O)Nc1cc([N+](=O)[O-])ccc1O)C(=O)O (centres undefined),0%,x,1,-10,u,34%
Cc1ccccc1-c1nc(CS(=O)(=O)CC(=O)NCCCN2C(C)CCCC2C)c(C)o1 (centres undefined),-14%,-4%,-2,-6,u,u
COc1cc(CN2CCCC(CO)(Cc3cccc(Cl)c3)C2)cc(OC)c1O (centres undefined),28µM*,-4%,0,-6,u,u
CC[C@H](C)[C@H](NC(=O)[C@H](CC(C)C)NC(=O)[C@H](CC(N)=O)NC(=O)[C@@H](NC(=O)[C@@H](N)Cc1ccc(O)cc1)[C@@H](C)CC)C(=O)N[C@@H](Cc1ccc(O)cc1)C(=O)N[C@@H](CCCN=C(N)N)C(=O)N[C@@H](CC(C)C)C(=O)N[C@@H](CCCN=C(N)N)C(=O)N[C@@H](Cc1ccc(O)cc1)C(N)=O,x,x,-2,-3,x,x
C=CCN1CCc2c(cc(O)c(O)c2Cl)C(c2ccccc2)C1 (centres undefined),u,0%,-1,8,u,u
C=CCN1CCc2cc(O)c(O)cc2C(c2ccccc2)C1 (centres undefined),u,-1%,x,x,12µM*,u
COc1ccccc1CNC(=O)COc1ccccc1C(=O)c1cnn(-c2ccccc2)c1,2%,x,x,x,31%,-106%
COCc1ccc(C(=O)N2CCCCC2C(=O)Nc2ccc(-n3nc(C)cc3C)cc2)o1 (centres undefined),-32%,4%,1,-2,-11%,12µM*
CC(C)(C)c1ccc(C(=O)Nc2ccccc2Cl)cc1,7%,x,19,50*,i,i
CCNS(=O)(=O)c1ccc(NC(=O)CC(C)c2ccccc2)cc1 (centres undefined),12%,x,-5,-1,-19%[5.75 µM],-47%[5.75 µM]
CC(C)(C)NC(=O)NC(=O)COC(=O)Cn1cnc2ccccc2c1=O,-2%,x,-5,-9,12µM*,-3%
Cc1ccc(NCC(=O)N/N=C\c2ccc([N+](=O)[O-])o2)cc1,u,-14%,1,-5,u,5.2µM*
O=C(c1ccc2c(c1)OCO2)c1cn(Cc2ccc(F)cc2)c2ccccc2c1=O,-1%,x,x,x,x,x
CC(C)C(=O)Nc1cccc(-c2csc(-c3ccccc3)n2)c1,8%,-9%,32*,33*,u,u
O=C(Nc1cccc(Cl)c1)c1ccc2c(=O)n3c(nc2c1)CCCCC3,4%,-86%,41*,102*,-25%,u

# Screening data deposited in PubChem by National Center for Advancing Translational Sciences (NCATS).
